HCMV antiviral = inhibitors of human cytomegalovirus. HFF cells, HCMV-luciferase reporter, 72 h; stronger effect = lower value. activity change, negative = inhibition, % at 57.5 µM. 410,000 tested, 4.5% active. AID 1259415; in the data active = activity change below about -60%; inconclusive = no clear call, values can overlap the other calls; inactive = above about -39%
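Compounds were evaluated in HFFs infected with an HCMV luciferase reporter virus (MOI 1 PFU/cell). Luciferase in lysates collected 72 h post infection served as the replication measure.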
SARS PLP yeast = blocks SARS-CoV papain-like protease in a yeast assay | S. cerevisiae expressing SARS-CoV PLpro, growth rescue | Potency, µM (highest dose often 32.9 µM), usual class: activators | 330,000 tested, 0.19% active | AID 485353; calls by dose curve; note: nearly all actives have a fitted effect of over 55% in size
FMDV inh = foot and mouth disease virus antiviral activity. 410,000 tested, 1.2% active. Potency, µM (top dose mostly 57.9 µM), actives largely listed as inhibitors. FMDV antiviral cell-based qHTS; calls by dose curve; tested in HEK293T cells; note: read-out not given here; nearly all actives have a fitted effect of over 45% in size
LASV entry inh = inhibitors of Lassa virus binding or cell entry; Lassa virus pseudotype entry inhibition, cell reporter; Potency, µM (highest dose often 37.9 µM), most hits filed as inhibitors; 300,000 tested, 1.2% active; AID 540256; calls by dose curve; tested in HEK293 cells; note: nearly all actives have a fitted effect of over 50% in size
HCV inh = blocks hepatitis C virus; Huh7.5.1 HCVcc-Cre infection, luciferase reporter, 44 h; Potency, µM (top dose mostly 41.8 µM), most hits filed as inhibitors; 340,000 tested, 3.4% active; active = well fitted inhibition curve with a large enough effect; inconclusive = small, poorly fitted or top-dose-only effect, or another doubt; inactive = no such curve, though single readings can be large or run the other way
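Whole-lifecycle infectious HCVcc-Cre system; cells 1,000/well, compound then virus (~0.5 moi) added 4 h after plating, 44 h culture. Luciferase read 15 sec following 15 min substrate incubation, room temp.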
Marburg entry inh = Marburg virus entry inhibition; Marburg virus pseudotyped entry inhibition, cell reporter; Potency, µM (top dose mostly 37.8 µM), usual class: inhibitors; 300,000 tested, 1.8% active; calls by dose curve; tested in HEK293 cells
Of the large screens only hits and unclear results are named; the others gave an inactive call; ! = not active in a repeat. Rows were chosen to be rich in hits. Some 8% of all compounds tested hit in one or more screens of this group.

CC1=C(C(=O)Nc2ccccc2)C(c2ccc(Br)cc2)n2nc(CCCO)nc2N1 (centres undefined)	none (no result: SARS PLP yeast, HCV inh)
COc1ccc(OC)c(C2=NO[C@@](CC(=O)O)(C(=O)Nc3ccc4c(c3)OCCO4)C2)c1	HCMV antiviral -100
Cc1ccc(S(=O)(=O)N(C)CCCC(=O)Nc2ccc(F)cc2)cc1	HCV inh inconclusive (no result: LASV entry inh, Marburg entry inh)
Cc1ccc(Cn2c(C)c(CNCCCc3ccccc3)c(C(=O)O)c2C)cc1	none (no result: SARS PLP yeast, HCV inh)
O=C(CNC(c1ccccc1)c1ccccc1)Nc1ccccc1-c1ccccc1	HCMV antiviral -71, FMDV inh inconclusive, LASV entry inh inconclusive, HCV inh inconclusive, Marburg entry inh inconclusive
CC(=O)N1CCN(c2ccc(N)cc2)CC1	HCMV antiviral -74 (no result: LASV entry inh, HCV inh, Marburg entry inh)
COc1ccc(-c2noc(CCC(=O)NCCCN3CCN(c4ccc(F)cc4)CC3)n2)cc1	HCMV antiviral -64, FMDV inh inconclusive, HCV inh 22µM (no result: LASV entry inh, Marburg entry inh)
COc1ccc(NC(=O)c2csnn2)cc1Cl	none (no result: SARS PLP yeast, HCV inh)
CSc1ccc(CCNC(=O)CCc2c(C)nc3c(-c4ccccc4)c(C)nn3c2C)cc1	FMDV inh inconclusive, Marburg entry inh inconclusive (no result: SARS PLP yeast, HCV inh)
CCNC(=O)c1ccccc1NC(=O)c1cccc(S(=O)(=O)N2CCC(C)CC2)c1	HCMV antiviral inconclusive, FMDV inh inconclusive, HCV inh 10µM, Marburg entry inh inconclusive
CC1CCN(S(=O)(=O)c2cccc(C(=O)N(Cc3ccccc3)c3ccccn3)c2)CC1	HCMV antiviral -66, LASV entry inh inconclusive, Marburg entry inh inconclusive
COc1cccc(C2CC(c3cccs3)=NN2C(=O)c2ccco2)c1O (centres undefined)	HCV inh 14µM
CC(C)NC(=S)N=Nc1c(O)[nH]c2ccc([N+](=O)[O-])cc12	HCMV antiviral inconclusive, FMDV inh inconclusive, LASV entry inh inconclusive, HCV inh 1.1µM
CCCC1(C)Nc2ccccc2-c2nc3ccccc3n21 (centres undefined)	none
CCC(=O)N1N=C(c2cccs2)CC1c1ccco1 (centres undefined)	HCV inh inconclusive
Cn1c(=O)c2c(nc(Br)n2C/C=N/NC(N)=S)n(C)c1=O	HCMV antiviral -84, Marburg entry inh inconclusive
O=C(Cn1nc(-c2ccccc2Cl)ccc1=O)Nc1ccc(Br)cc1	none
COc1cc(NC(=O)c2cnc(NCc3ccccc3)nc2C)cc(OC)c1OC	HCV inh 3.5µM, Marburg entry inh inconclusive
CCOc1ccc(CNC(=O)C2CCCN(S(=O)(=O)c3ccc4c(c3)CCCC(=O)N4)C2)cc1 (centres undefined)	FMDV inh inconclusive, LASV entry inh inconclusive (no result: SARS PLP yeast, HCV inh, Marburg entry inh)
O=C(NCCc1ccccc1)c1ccc2c(c1)N(Cc1ccccc1Cl)C(=O)c1ccccc1S2	none (no result: SARS PLP yeast, HCV inh, Marburg entry inh)
CC(C)Oc1ccc(C(=O)NNC(=O)c2ccccc2C(=O)O)cc1	none (no result: LASV entry inh, Marburg entry inh)
CCOc1ccc(-n2c(-c3ccc(Br)cc3)c[n+]3c2CCCCC3)cc1	HCMV antiviral -99, FMDV inh inconclusive, LASV entry inh inconclusive, Marburg entry inh inconclusive
Cc1ccccc1CN1C(=O)C(O)(c2c[nH]c3ccccc23)c2cc(Cl)ccc21 (centres undefined)	HCMV antiviral -93, LASV entry inh inconclusive, Marburg entry inh 8.9µM (no result: SARS PLP yeast, HCV inh)
COc1ccc(Nc2cc3[nH]c(-c4ccccc4)cc3cn2)cc1	none (no result: SARS PLP yeast, FMDV inh, LASV entry inh, HCV inh, Marburg entry inh)
Cc1ccc(-c2noc(CCC(=O)NCCN3CCN(Cc4ccccc4)CC3)n2)cc1	HCMV antiviral inconclusive, HCV inh inconclusive, Marburg entry inh inconclusive
O=C(Nc1cccc(O)c1)c1ccc(C(F)(F)F)cc1	LASV entry inh inconclusive, Marburg entry inh inconclusive
CCc1nnc2c(N3CCN(c4cccc(C(F)(F)F)c4)CC3)nc3ccccc3n12	FMDV inh inconclusive (no result: SARS PLP yeast, HCV inh, Marburg entry inh)
Cc1ccc(-c2noc(CCC(=O)NCC3CCN(Cc4cccc(C)c4)CC3)n2)cc1	HCMV antiviral inconclusive, FMDV inh inconclusive, HCV inh 1.1µM, Marburg entry inh inconclusive
O=C1N(Cc2ccccc2Cl)c2ccccc2C1(O)c1c[nH]c2ccccc12 (centres undefined)	HCMV antiviral -94 (no result: SARS PLP yeast, HCV inh)
COc1ccc(CCNC(=O)c2ccc(-n3c(C)cc4c3CCC(C)C4)cc2)cc1OC (centres undefined)	HCMV antiviral inconclusive, LASV entry inh inconclusive (no result: SARS PLP yeast, HCV inh, Marburg entry inh)
O=C(Oc1ccc(Br)cc1C(=O)/C=C/c1ccccc1F)c1ccco1	HCMV antiviral -78, FMDV inh inconclusive, LASV entry inh inconclusive, HCV inh 10µM, Marburg entry inh inconclusive (no result: SARS PLP yeast)
Cc1cc(C)n(-c2nc(-n3nc(C)cc3C)c3c4c(sc3n2)COC(C)(C)C4)n1	none (no result: FMDV inh, LASV entry inh, HCV inh)
COc1cc(NC(=O)C2CCN(S(=O)(=O)c3ccc4c(c3)CCCC(=O)N4)CC2)cc(OC)c1	none (no result: SARS PLP yeast, HCV inh, Marburg entry inh)
C=CCNc1ncnc2c1[nH]c1ccccc12	FMDV inh inconclusive, HCV inh 11µM
CC(=NNc1ccc2ccccc2n1)c1ccccn1	HCMV antiviral -101 (no result: SARS PLP yeast, FMDV inh, LASV entry inh, HCV inh, Marburg entry inh)
CCOC(=O)Nc1ccc2c(c1)N(C(=O)CCN(CC)CC)c1ccccc1S2=O (centres undefined)	LASV entry inh 18µM, Marburg entry inh inconclusive
CCN(C(=O)c1cc(S(=O)(=O)N2CCOCC2)cn1C)c1cccc(C)c1	HCMV antiviral inconclusive (no result: LASV entry inh, Marburg entry inh)
CCNc1ncc2nc(-c3cccs3)c(=O)n(CCC#N)c2n1	none (no result: HCMV antiviral, SARS PLP yeast, LASV entry inh, HCV inh, Marburg entry inh)
COC12C(COC(N)=O)C3=C(C(=O)C(C)=C(N)C3=O)N1CC1C2N1C (centres undefined)	HCMV antiviral -105, HCV inh inconclusive (no result: LASV entry inh, Marburg entry inh)
CC1(C)CC(=O)C=C(c2ccc(-c3cnc4ccccc4c3)cc2)C1=O	HCMV antiviral -71 (no result: SARS PLP yeast, LASV entry inh, HCV inh, Marburg entry inh)
CCN(C(=O)c1cc(S(=O)(=O)N2CCCCC2)c[nH]1)c1ccc(OC)cc1	HCMV antiviral -67 (no result: Marburg entry inh)
COc1nc(N=C(N)N)nc2ccc(C)cc12	HCMV antiviral -102, HCV inh inconclusive (no result: FMDV inh, LASV entry inh)
CCN(CC)CCNc1nc(-n2nc(C)cc2C)nc2sc3c(c12)CC(C)(C)OC3	HCMV antiviral -64, LASV entry inh 7.9µM, HCV inh 11µM, Marburg entry inh inconclusive
COc1ccc(-c2noc(CCC(=O)NCCCN3CCC(Cc4ccccc4)CC3)n2)cc1	HCMV antiviral inconclusive, FMDV inh inconclusive, HCV inh 2.5µM, Marburg entry inh inconclusive
Nc1ccc(N2CCN(c3ccc(Cl)c(Cl)c3)CC2)cc1	HCMV antiviral -85, HCV inh inconclusive
COCCN1C(=O)c2oc3ccc(C)cc3c(=O)c2C1c1ccc(C(=O)OC)cc1 (centres undefined)	HCMV antiviral inconclusive (no result: SARS PLP yeast, HCV inh)
CCOc1ccc(-n2c(-c3ccc(OC)cc3)c[n+]3c2CCCCC3)cc1	HCMV antiviral -99, FMDV inh inconclusive, LASV entry inh inconclusive, HCV inh 7.9µM, Marburg entry inh inconclusive
Cc1ccc(-c2noc(CCC(=O)NCCN3CCOCC3)n2)cc1	Marburg entry inh inconclusive
COc1cc(NC(=O)c2cc(C3CC3)nc3c2c(C)nn3-c2ccc(C)cc2)cc(OC)c1	none (no result: SARS PLP yeast, HCV inh, Marburg entry inh)
CC(=O)N1CCN(c2ccc(Oc3ccc([N+](=O)[O-])c(C(F)(F)F)c3)cc2)CC1	FMDV inh inconclusive, LASV entry inh inconclusive, HCV inh 11µM, Marburg entry inh inconclusive (no result: HCMV antiviral)
O=C(NNC(=O)c1ccccc1C(=O)O)c1ccc(O)cc1	HCV inh 13µM
Cc1ccc(CN2C(=O)C(O)(c3c(C)[nH]c4ccccc34)c3ccccc32)cc1 (centres undefined)	LASV entry inh inconclusive (no result: SARS PLP yeast, HCV inh)
Cc1cc(C)n(-c2nc(NCCCN(C)C)c3c4c(sc3n2)COC(C)(C)C4)n1	Marburg entry inh inconclusive
CC(=NNc1ccc2ccccc2n1)c1ccccc1O	HCMV antiviral -61, FMDV inh inconclusive, LASV entry inh 3.2µM, HCV inh inconclusive, Marburg entry inh inconclusive (no result: SARS PLP yeast)

High-throughput results (PubChem BioAssay)
